The values below come from paper PMC6792352, “Limited Chemical Structural Diversity Found to Modulate Thyroid Hormone Receptor in the Tox21 Chemical Library” (Environmental Health Perspectives, 2019).

The structures appear in SMILES notation. Structures can show the parent of a compound that is named as a salt. Bounds are passed on as bounds.

The test system of this assay is thyroid hormone receptor (endogenous TRα and TRβ). Also on record: species or system GH3-TRE-Luc (rat pituitary); GH3-TRE-Luc luciferase reporter, antagonist mode against 1 nM T3, loss of signal, qHTS. To be noted: read-out: Average AC50 (uM) GH3-TRE-Antag; 24 h; antagonist.
For `CCc1cc(OC)c(C[C@@H](C)N)cc1OC` [(-)-2,5-Dimethoxy-4-ethylamphetamine hydrochloride], the AC50 stood at 71.2 µM.
The same measure for `O=C1CN=C(c2ccccc2)c2cc(Cl)ccc2N1CC1CC1` [Prazepam]: more than 50 µM; for `CN1C(=O)CN=C(c2ccccc2)c2cc(Cl)ccc21` [Diazepam]: 49.5 µM.
The same measure for `O=c1oc2ccccc2c(O)c1C(CC(O)c1ccc(-c2ccc(Br)cc2)cc1)c1ccccc1` (centres unmarked) [Bromadiolone]: 44.3 µM.
In the case of `CC[C@]1(O)CC[C@H]2[C@@H]3CCC4=CCCC[C@@H]4[C@H]3CC[C@@]21C` [Ethylestrenol], the AC50 turned out to be 7.8 µM.
The same measure for `CCCCCCCCC(=O)NCc1ccc(O)c(OC)c1` [Nonivamide]: more than 50 µM.
The same measure for `Cc1nnc2n1-c1ccc(Cl)cc1C(c1ccccc1)=NC2` [Alprazolam]: 41.3 µM; for `Nc1c(Cl)cc([N+](=O)[O-])cc1Cl` [Dicloran]: 91.8 µM; for `O=C1Nc2ccc(Cl)cc2C(c2ccccc2)=NC1O` (centres unmarked) [Oxazepam]: more than 50 µM.
On to `CSCCCN=C=S` [3-(Methylthio)propyl isothiocyanate], for which the AC50 is more than 90 µM.
In the case of `Cl[Si](Cl)(c1ccccc1)c1ccccc1` [Dichlorodiphenylsilane], the AC50 was determined as 76.3 µM.
